SW480 rerep: induces DNA re-replication in SW480 colon adenocarcinoma cells | SW480 DNA re-replication, Hoechst DNA content imaging, 48 h | Potency, µM (titrated, usually from 46.1 µM), actives largely listed as activators | actives 1.8% (n = 340,000) | AID 624297; note: nearly all actives have a fitted effect of over 55% in size
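Image-based read-out: total Hoechst fluorescence of nuclei (405 nm excitation, 500-530 nm emission), with hits raising the fraction of high-intensity nuclei. SW480 colon cells incubated 48 hr with compounds at 37 C.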
ELG1 DNA repair: inhibitors of ELG1-dependent DNA repair in HEK293T cells; HEK293T ELG1-luciferase reporter, luminescence, 16 h; DNA damage induced by 5-fluorouridine; Potency, µM (doses to about 46.1 µM), usual class: inhibitors; actives 2.3% (n = 330,000); note: nearly all actives have a fitted effect of over 55% in size
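Quantitative HTS, concentration-response format. 2,000 cells/well co-treated with 5-fluorouridine and compound, 16 hr in 5% CO2 at 37 °C; ONE-Glo luminescence read after 30 min.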
KB-V1 cytotox: KB-V1 MDR subline cytotoxicity; KB-V1 MDR cells viability, CellTiter-Glo, 72 h; Potency, µM (top dose mostly 46.1 µM), usual class: cytotoxic; actives 3.4% (n = 400,000); AID 1347076; note: nearly all actives have a fitted effect of over 60% in size
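Cells of the MDR subline KB-V1 are plated, dosed with compound at multiple concentrations, and incubated 72 h at 37 degrees C; CellTiter-Glo is then added and luminescence read after 10 min.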
MCF10A rereplic: induces DNA re-replication in MCF 10a normal breast cells | MCF 10A DNA re-replication, Hoechst nuclear intensity, 48 h | Potency, µM (top dose mostly 46.1 µM), hits mostly activators | actives 2.9% (n = 350,000); note: nearly all actives have a fitted effect of over 50% in size
KB-3-1 tox: KB-3-1 parental cell cytotoxicity. KB-3-1 viability, CellTiter-Glo ATP luminescence, 72 h. Potency, µM (doses to about 46.1 µM), actives largely listed as cytotoxic. actives 1.4% (n = 400,000); note: nearly all actives have a fitted effect of over 60% in size
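Viability of parental KB-3-1 cells, measured by CellTiter-Glo luminescence, followed a 72 h incubation at 37 °C with pinned compounds in phenol-red-free DMEM containing 10% FBS.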
Each line names hits and unclear results; the compound was inactive in the other large screens; ! = not confirmed by another sample. In the library only some 8.2% were active in any assay of this set; here they are far more common. Calls come from the whole dose curve; as a rule, active = well fitted curve in the direction sought with a large enough effect; inconclusive = small, poorly fitted or top-dose-only effect, or another doubt; inactive = no such curve, though single readings can be large; an effect the other way counts as inactive or inconclusive.

CN(Cc1ccccc1)C(=O)c1ccccc1NC(=O)C1CC1	none
CC(C)c1ccccc1NC(=O)Cn1c(/C=C/c2ccccc2)nc2ccccc21	SW480 rerep 9.2µM, ELG1 DNA repair inconclusive, KB-V1 cytotox inconclusive, MCF10A rereplic 10µM
Cc1cccc(C)c1NC(=O)CN(C)CC(=O)Nc1ccc(F)c(Cl)c1	ELG1 DNA repair inconclusive, KB-V1 cytotox 15µM
COc1ccc(N(C(=O)c2snc(C(N)=O)c2N)C(C(=O)NC2CCCC2)c2ccc3ncccc3c2)cc1 (centres undefined)	SW480 rerep inconclusive, MCF10A rereplic inconclusive
CCc1ccc(NC(=O)CSC2=C(C#N)C(c3ccco3)C3=C(CCCC3=O)N2)cc1 (centres undefined)	SW480 rerep inconclusive, ELG1 DNA repair inconclusive, KB-V1 cytotox inconclusive, MCF10A rereplic 18µM, KB-3-1 tox inconclusive
CC(NS(=O)(=O)c1cccc(C(=O)N(C)Cc2ccc(N3CCOCC3)cc2)c1)c1ccccc1 (centres undefined)	none (no result: ELG1 DNA repair)
CC(=O)Nc1nc(C)c(-c2csc(Nc3cccc([N+](=O)[O-])c3)n2)s1	ELG1 DNA repair 2.9µM, KB-V1 cytotox inconclusive, MCF10A rereplic inconclusive
COc1ccc(NC(C)=O)cc1CNC(=O)CN1CCOCC1	MCF10A rereplic inconclusive
Cc1cc2c(sc3ccccc32)c(C)n1	KB-V1 cytotox 20.6µM, KB-3-1 tox inconclusive
O=C(Nc1ccc2c(c1)CCC2)c1cc(S(=O)(=O)Nc2ccc(F)cc2)c(Cl)cc1Cl	ELG1 DNA repair inconclusive, KB-V1 cytotox 18µM, MCF10A rereplic inconclusive, KB-3-1 tox inconclusive
Cc1cccc(C(=O)Nc2ccn(C)n2)c1	SW480 rerep 18µM, ELG1 DNA repair inconclusive
CCn1cc(S(=O)(=O)c2ccc(Cl)cc2)c(=O)c2cc(F)c(N3CCOCC3)cc21	none (no result: SW480 rerep, ELG1 DNA repair, MCF10A rereplic)
CCCn1c(=O)c(C(=O)NNC(=O)c2ccccc2[N+](=O)[O-])c(O)c2ccccc21	none (no result: SW480 rerep, KB-V1 cytotox, MCF10A rereplic, KB-3-1 tox)
CCc1cc(OCCN(C)C)ccc1Cl	none
FC(F)(F)c1cccc(N2CCN(c3ccc4nnc(-c5ccccc5)n4n3)CC2)c1	ELG1 DNA repair inconclusive, KB-V1 cytotox 16.4µM, MCF10A rereplic inconclusive
C(=Nc1ccc2ccccc2n1)c1ccccn1	none (no result: SW480 rerep, ELG1 DNA repair, MCF10A rereplic)
COc1ccccc1CNc1nc(NC(C)C)nc2ccsc12	KB-V1 cytotox 10µM, KB-3-1 tox inconclusive (no result: SW480 rerep, ELG1 DNA repair, MCF10A rereplic)
CC(=O)Oc1ccc(/C=C2/Oc3ccccc3C2=O)cc1	ELG1 DNA repair inconclusive, KB-V1 cytotox inconclusive
COc1ccccc1-c1c(C(F)(F)F)oc2cc(OS(C)(=O)=O)ccc2c1=O	ELG1 DNA repair inconclusive, KB-V1 cytotox 21µM, KB-3-1 tox inconclusive
O=C(N/C=N/OCc1cccc(C(F)(F)F)c1)N1OC[C@@H]2COc3ccc4ccccc4c3[C@@H]21	ELG1 DNA repair inconclusive, KB-V1 cytotox 16.4µM, KB-3-1 tox inconclusive
COc1ccc(CCNC(=O)C2CCN(S(=O)(=O)N3CC(C)CC(C)C3)CC2)cc1OC (centres undefined)	KB-V1 cytotox 21µM
Cc1noc(C)c1CSc1nc2sc(C)c(C)c2c(=O)n1-c1ccccc1	ELG1 DNA repair inconclusive
CCOC(=O)/C=C1\SCC(=O)N1CC(=O)Nc1ccc2c(c1)CCC2	SW480 rerep inconclusive, KB-V1 cytotox inconclusive, MCF10A rereplic 9.2µM
CC(C)CC(COCc1ccc(Cl)cc1)N1CCN(C(=O)c2ccc(Cl)cc2Cl)CCC1=O (centres undefined)	SW480 rerep inconclusive, ELG1 DNA repair 23µM, MCF10A rereplic inconclusive
CN(CC1CCCO1)S(=O)(=O)c1ccc(C(=O)Nc2ccccc2F)cc1 (centres undefined)	KB-V1 cytotox inconclusive, MCF10A rereplic inconclusive (no result: ELG1 DNA repair)
CSc1cccc(CNC(=O)C2CCC(=O)N(CCc3ccccc3)C2)c1 (centres undefined)	KB-V1 cytotox inconclusive (no result: SW480 rerep, ELG1 DNA repair, MCF10A rereplic)
Cc1cccc(/C=C/C(=O)c2cc(Br)ccc(=O)c2O)c1	SW480 rerep inconclusive, ELG1 DNA repair inconclusive, KB-V1 cytotox inconclusive, MCF10A rereplic 10µM, KB-3-1 tox inconclusive
Cc1cc(/C=C(\C#N)C(=O)NCC2CCCO2)c(C)n1-c1ccc(Cl)cc1 (centres undefined)	ELG1 DNA repair inconclusive, KB-V1 cytotox 4.1µM
COc1ccc(CCNc2nc(C)nc3c2oc2ccccc23)cc1OC	ELG1 DNA repair 10µM, KB-V1 cytotox 16µM, MCF10A rereplic inconclusive, KB-3-1 tox inconclusive
CCCCNC(=O)c1cn(CC)c2cc(N3CCN(C)CC3)c(F)cc2c1=O	none
COCCCn1c(=N)c(C(=O)NC2CCCC2)cc2c(=O)n3cccc(C)c3nc21	none (no result: SW480 rerep, ELG1 DNA repair, MCF10A rereplic)
CCCNc1nc(-c2ccccc2)c(C(=O)OCC)cc1C#N	SW480 rerep 16µM, MCF10A rereplic 12µM, KB-3-1 tox inconclusive
COc1ccc(CCNC(=O)CSc2cn(CCNC(=O)c3cccc(C(F)(F)F)c3)c3ccccc23)cc1OC	KB-V1 cytotox inconclusive (no result: SW480 rerep, ELG1 DNA repair, MCF10A rereplic)
Nc1c(Cl)cc2c(c1Oc1ccccc1)C(=O)c1ccccc1C2=O	SW480 rerep inconclusive, ELG1 DNA repair inconclusive, KB-V1 cytotox inconclusive, MCF10A rereplic 13µM
O=C(O)CCCC(=O)NNc1nc(-c2ccccc2)c2cc(Cl)ccc2n1	none
COc1ccc(N2CC(C(=O)Nc3ccccc3N3CCCC3)CC2=O)c(OC)c1 (centres undefined)	SW480 rerep 21µM, KB-V1 cytotox inconclusive, MCF10A rereplic inconclusive, KB-3-1 tox 7.3µM
COCc1[nH]nc2c1C(c1ccc(F)cc1F)C(C#N)=C(N)O2 (centres undefined)	none
CCCn1nc(C(=O)NNC(=O)c2ccc(OC(F)F)cc2)c2ccccc2c1=O	ELG1 DNA repair inconclusive
Cc1cnc(CN(C)C(=O)C2CCC(=O)N(CCc3ccc(Cl)cc3)C2)[nH]1 (centres undefined)	none (no result: SW480 rerep, ELG1 DNA repair, MCF10A rereplic)
CCOC(=O)c1c(CN2CCNCC2)nc2ccc(Cl)cc2c1-c1ccccc1	SW480 rerep inconclusive, KB-V1 cytotox 23.1µM, MCF10A rereplic inconclusive, KB-3-1 tox inconclusive (no result: ELG1 DNA repair)
CC(C)(C)NC[C@H](O)c1cc(O)cc(O)c1	none (no result: ELG1 DNA repair, KB-V1 cytotox, KB-3-1 tox)
CCc1ccc(-c2cc(C(F)(F)F)n3nc(C(=O)Nc4cnn(Cc5ccc(C)cc5)c4)cc3n2)s1	ELG1 DNA repair inconclusive, KB-V1 cytotox 3.7µM, MCF10A rereplic inconclusive
CCOC(=O)N1CCC(NC(=O)CS(=O)(=O)Cc2nc(-c3cccc(OC)c3)oc2C)CC1	ELG1 DNA repair inconclusive, KB-3-1 tox inconclusive
CCOC(=O)N1CCC(NC(=O)c2ccc(Cl)cc2)CC1	none
N#C/C(=C\c1ccc(OC(F)F)cc1)C(=O)N1CCCCC1	MCF10A rereplic 13µM
COc1ccc(C2NC(=O)N(C)C3=C2C(=O)N(c2ccccc2)C3)cc1 (centres undefined)	none (no result: SW480 rerep, ELG1 DNA repair, MCF10A rereplic)
CN(C)c1nc(OCCOC(=O)COc2ccc(Cl)cc2Cl)nc(N(C)C)n1	none
Cc1nc(SCC(=O)N2CCN(c3ccccc3)CC2)c2oc3ccccc3c2n1	ELG1 DNA repair inconclusive, KB-V1 cytotox 21µM, MCF10A rereplic inconclusive
CC1=C(C)CC2C(C1)C(=O)c1ccc(Br)cc1S2(=O)=O (centres undefined)	none
O=C(COc1ccc(C(=O)c2ccccc2)cc1)NC1CCCCCC1	ELG1 DNA repair inconclusive, KB-V1 cytotox 10µM, KB-3-1 tox inconclusive
C[C@H](CO)N1C[C@H](C)[C@@H](CN(C)S(=O)(=O)c2cn(C)cn2)Oc2c(NC(=O)Nc3ccc4c(c3)OCO4)cccc2C1=O	KB-3-1 tox inconclusive

Screening results from PubChem BioAssay.
